{
  "source": "the supplement of paper PMC5407854",
  "about": "“Inhibitor of ppGalNAc-T3-mediated O-glycosylation blocks cancer cell invasiveness and lowers FGF23 levels” (eLife, 2017)",
  "note": "Whole data set: some 1,700 compounds, median “T2 sensor activation Q score (MG/GFP ratio z-score vs DMSO controls)” near 0.3, cut for the highest 2% near 1.9. The full list was thinned out, with the highest values kept by preference.",
  "data": [
    {"test_system": "ppGalNAc-T2 sensor", "experiment": "T2 sensor activation Q score (MG/GFP ratio z-score vs DMSO controls) (SD units); higher = more sensor activation (inhibition of ppGalNAc-T2 glycosylation)", "conditions": "HEK293 sensor cells; 10 µM; 6 h", "method": "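Cells were treated with compound at 10 uM for 6 h, then MG/GFP ratio was read by flow cytometry (10,000 cells per well, duplicate wells). Q = (R - R_neg)/SD_neg relative to DMSO vehicle controls; the signal rises when the glycosyltransferase is inhibited.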", "values": [
      {"smiles": "CCN1CCCCC(=NO)C(=NO)CCCC1", "T2 sensor activation Q score": 1.05},
      {"smiles": "Cc1nccnc1Sc1ccccc1", "T2 sensor activation Q score": -0.2},
      {"smiles": "CN1C(=C=Cc2cc(I)c(O)c(I)c2)C(C)(C)c2ccccc21", "T2 sensor activation Q score": 3.65},
      {"smiles": "COc1ccc(Nc2cc(Cl)ccc2C(=O)O)cn1", "T2 sensor activation Q score": 2.25},
      {"smiles": "COc1cc2c(cc1OC)C(=O)Cc1ccc3c(c1CN(C)CC2)OCO3", "T2 sensor activation Q score": 1.1},
      {"smiles": "Cn1c(=O)c2c(nc(Cc3ccccc3)n2C)n(C)c1=O", "T2 sensor activation Q score": 1.35},
      {"smiles": "CCOC(=O)C(C)c1c(C(=O)c2ccc(C)nc2)c2ccccc2n1C", "note": "(stereo not given)", "T2 sensor activation Q score": 0.9},
      {"smiles": "N#Cc1nnn(-c2ccc(Cl)cc2)c1N", "T2 sensor activation Q score": 1},
      {"smiles": "CN(C)c1ccc(/C=N\\NC(=O)c2cnc3ccccc3c2)cc1", "T2 sensor activation Q score": -0.3},
      {"smiles": "Cc1c(Cl)cccc1NC(=O)CC1Sc2ccccc2NC1=O", "note": "(stereo not given)", "T2 sensor activation Q score": 2},
      {"smiles": "CCOC(=O)N1CCN(Cc2c(O)ccc3ccccc23)CC1", "T2 sensor activation Q score": -0.05},
      {"smiles": "Cc1cc(N2CCOCC2)nc(N2CCOCC2)n1", "T2 sensor activation Q score": 0.15},
      {"smiles": "Clc1nnc(NC2CCCCC2)c(Cl)c1Cl", "T2 sensor activation Q score": 0.15},
      {"smiles": "O=c1cccc2cc(O)c(O)c(O)c2c1O", "T2 sensor activation Q score": 2.35},
      {"smiles": "CC1CC(C)(C)C2=NCCN21", "note": "(stereo not given)", "T2 sensor activation Q score": 1.3},
      {"smiles": "CCOC(=O)c1csc(-c2ccc(COC(=O)c3ccccc3)o2)n1", "T2 sensor activation Q score": -1},
      {"smiles": "N#C/C(=C\\c1c[nH]c2ccccc12)C(N)=O", "T2 sensor activation Q score": 0.8},
      {"smiles": "Nc1n[nH]c(CO)n1", "T2 sensor activation Q score": 1.95},
      {"smiles": "O=C1C2C3C=CC(CC3)C2S(=O)(=O)C2C3C=CC(CC3)C12", "note": "(stereo not given)", "T2 sensor activation Q score": 1.8},
      {"smiles": "CCSc1nc(O)cc(=O)[nH]1", "T2 sensor activation Q score": -0.9},
      {"smiles": "COc1ccc2c(c1)CCCN2C(N)=Nc1ccc(Cl)cc1", "T2 sensor activation Q score": 1.25},
      {"smiles": "CC(=O)Nc1ccc(OC(=O)Oc2ccc(NC(C)=O)cc2)cc1", "T2 sensor activation Q score": 1.2},
      {"smiles": "c1coc(CNc2ncnc3[nH]ncc23)c1", "T2 sensor activation Q score": 0.7},
      {"smiles": "Cc1cccc2cc3cccc(C)c3nc12", "T2 sensor activation Q score": 0.3},
      {"smiles": "COc1ccc(C(=S)N2CCN(c3ccccc3C)CC2)cc1", "T2 sensor activation Q score": -0.85},
      {"smiles": "Cn1ncc2c(Nc3ccc([N+](=O)[O-])cc3)nc(Cl)nc21", "T2 sensor activation Q score": -0.5},
      {"smiles": "CC[C@]1(O)C[C@@H]2CN(CCc3c([nH]c4ccccc34)[C@@](C(=O)OC)(c3cc4c(cc3OC)N(C)[C@H]3[C@@](O)(C(=O)OC)[C@H](OC(C)=O)[C@]5(CC)C=CCN6CC[C@]43[C@@H]65)C2)C1", "T2 sensor activation Q score": 2.05},
      {"smiles": "O=C1Cc2cccc(=O)c(O)c2C(=O)O1", "T2 sensor activation Q score": 0.1},
      {"smiles": "O=CN/C=C\\c1cc(O)ccc1O", "T2 sensor activation Q score": -0.3},
      {"smiles": "CC1=NCC(C)c2ccccc21", "note": "(stereo not given)", "T2 sensor activation Q score": 3.25},
      {"smiles": "CS/C(=C\\c1ccc(C(=O)c2ccc(C)cc2)n1C)[S+](C)[O-]", "note": "(stereo not given)", "T2 sensor activation Q score": 5.35},
      {"smiles": "O=C(Nc1ccc(Nc2ccccc2)cc1)Nc1ccccc1Cl", "T2 sensor activation Q score": -1.35},
      {"smiles": "N#Cc1c(N)nc(N)nc1Nc1ccc(Br)cc1", "T2 sensor activation Q score": 1.15},
      {"smiles": "CC(C)NCC1CCc2cc(CO)c([N+](=O)[O-])cc2N1", "note": "(stereo not given)", "T2 sensor activation Q score": -0.55},
      {"smiles": "C(=N\\Nc1nnn(Cc2ccccc2)n1)/c1ccccc1", "T2 sensor activation Q score": 0.5},
      {"smiles": "O=S1(=O)CCN(Cc2ccccn2)CC1", "T2 sensor activation Q score": 0.85},
      {"smiles": "Clc1ccc2nc3ccccc3cc2c1", "T2 sensor activation Q score": 1.3},
      {"smiles": "O=C(c1ccccc1)C1N=NCC1c1ccc(Cl)cc1", "note": "(stereo not given)", "T2 sensor activation Q score": 0.05},
      {"smiles": "Cn1c(=O)c2c(nc(N3CCCCC3)n2C)n(C)c1=O", "T2 sensor activation Q score": -0.7},
      {"smiles": "Nc1nnc(-c2cccnc2)s1", "T2 sensor activation Q score": 0.6},
      {"smiles": "Nc1cc(N)nc(CS)n1", "T2 sensor activation Q score": 1.45},
      {"smiles": "CC(=O)Nc1ccc(S(=O)(=O)N/N=c2/sc3ccccc3n2C)cc1N", "T2 sensor activation Q score": -0.6},
      {"smiles": "OC[C@@H]1CCC[C@H](n2cnc3c(=S)nc[nH]c32)O1", "T2 sensor activation Q score": 0.75},
      {"smiles": "Nc1n[nH]c(-c2ccccc2)n1", "T2 sensor activation Q score": 0.75},
      {"smiles": "S=c1nc[nH]c2c1ncn2C1CCCC1", "T2 sensor activation Q score": 1.4},
      {"smiles": "O=C1C2C3C=CC(O3)C2C(=O)N1Nc1ccccc1", "note": "(stereo not given)", "T2 sensor activation Q score": 0.25},
      {"smiles": "CCCc1nc2c([nH]1)c(=O)n(C)c(=O)n2C", "T2 sensor activation Q score": 1.8},
      {"smiles": "Oc1ccc(Cc2ccc(Cl)cc2)c(O)c1", "T2 sensor activation Q score": 1.3},
      {"smiles": "N#CCCCCN1CCCC1", "T2 sensor activation Q score": -0.65},
      {"smiles": "NC(=O)c1nc2c([nH]c1=O)CCCC2", "T2 sensor activation Q score": -0.85},
      {"smiles": "Oc1ccc2ccccc2c1N=Nc1ccc(F)cc1", "T2 sensor activation Q score": 0.05},
      {"smiles": "CCOC(=O)Nc1ccc2nc(Sc3ccc(Cl)cc3)sc2c1", "T2 sensor activation Q score": 0.35},
      {"smiles": "CCCCN1C(=O)CC2CCOC21C", "note": "(stereo not given)", "T2 sensor activation Q score": -0.45},
      {"smiles": "CCOCc1cc(=O)[nH]c(SC)n1", "T2 sensor activation Q score": -0.05},
      {"smiles": "CN1CCC=C(C(=O)N2c3ccccc3Sc3ccc(Cl)cc32)C1", "T2 sensor activation Q score": 0.25},
      {"smiles": "Cc1ccc(S(=O)(=O)CCOC(=O)CNC(=O)OCc2ccccc2)cc1", "T2 sensor activation Q score": -0.1},
      {"smiles": "C#CC1(N2CCCCC2)CCCCC1", "T2 sensor activation Q score": 0.8},
      {"smiles": "O=C(C=Cc1ccc(O)c(O)c1)c1ccccc1O", "T2 sensor activation Q score": -0.4},
      {"smiles": "O=C(c1ccccc1)c1ccccc1C(=O)c1ccccc1", "T2 sensor activation Q score": 0.65},
      {"smiles": "CC(C)(C)c1ccc(OC(=O)c2ccccc2)cc1", "T2 sensor activation Q score": 0.95},
      {"smiles": "Cc1cc(=O)n2[nH]c(-c3ccc(C(C)(C)C)cc3)cc2n1", "T2 sensor activation Q score": 0.15},
      {"smiles": "O=C1c2cccc(Sc3ccccc3)c2C(=O)c2c(Sc3ccccc3)cccc21", "T2 sensor activation Q score": -0.5},
      {"smiles": "COC(=O)c1c(-c2ccccc2)[nH]c(-c2nccc3ccccc23)c1C(=O)OC", "T2 sensor activation Q score": -0.35},
      {"smiles": "Cc1cc(=O)oc2cc(OS(C)(=O)=O)ccc12", "T2 sensor activation Q score": 1.2},
      {"smiles": "CC(=O)NC1=C/C(=C\\[N+](=O)[O-])C=C1O", "T2 sensor activation Q score": -0.65},
      {"smiles": "C#CC(C)OCC1CNC(=S)O1", "note": "(stereo not given)", "T2 sensor activation Q score": -1.4},
      {"smiles": "CCOC(=O)Cc1cc(=O)c2cc(C)ccc2[nH]1", "T2 sensor activation Q score": 0.8},
      {"smiles": "CCSc1nc(=S)cc(C)[nH]1", "T2 sensor activation Q score": -0.1},
      {"smiles": "O=C(Oc1ccccc1)N(c1ccccc1)c1ccccc1", "T2 sensor activation Q score": 0.35},
      {"smiles": "C#CCSc1n[nH]c(-c2ccco2)n1", "T2 sensor activation Q score": 1.7},
      {"smiles": "NC(=O)NC(=O)c1nccnc1C(=O)O", "T2 sensor activation Q score": -0.2},
      {"smiles": "CSC(=O)NC(=O)NC(=O)c1ccc([N+](=O)[O-])cc1", "T2 sensor activation Q score": 1.05},
      {"smiles": "O=C(Nc1nc2ccccc2s1)Nc1ccc([N+](=O)[O-])cc1Cl", "T2 sensor activation Q score": 0.35},
      {"smiles": "O=C1CC(c2ccc(O)cc2)Oc2cc(O)cc(O)c21", "note": "(stereo not given)", "T2 sensor activation Q score": 0.75},
      {"smiles": "N#CC1C(=O)NC(=O)C(C#N)C12CCCC(C(F)(F)F)C2", "note": "(stereo not given)", "T2 sensor activation Q score": 0.45}
    ]}
  ]
}
